These results are taken from PubChem BioAssay (NCATS).

Records with an inconclusive call do not appear. A call without a number means that no potency is given here. Calls of active or inactive are those of the source. The call rests on the fitted dose curve; in most records, active means well fitted cell-killing curve with a large enough effect; inconclusive means small, poorly fitted or top-dose-only effect, or effect the other way; inactive means no such curve, though single readings can be large or run the other way.
Potency means the concentration at half of the fitted maximal effect.

One experiment can be described thus: Quantitative High-Throughput drug screen in 47 multiple myeloma cell lines against the NCATS MIPE library collection: U266_ATCC cell viability assay (AID 1919864). Further: nearly all actives have a fitted effect of over 35% in size. To be noted: U266 myeloma viability, CellTiter-Glo ATP luminescence, 48 h; series mostly up to 45.8 µM. In a few lines:
(§1)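 qHTS format: cells plated (500/well), pin-dosed with MIPE 4.0 compounds, kept 48 h at 37 °C. Readout was CellTiter-Glo luminescence, median RLU.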
Background: ATP-based viability assays read luminescence as a measure of living cells.
Consider `Cc1cc(C(C)(C)C)cc(C)c1CC1=NCCN1`, for which the Potency entry is “inactive”.
Still for that read-out and setting: the entry for `Cc1ccc(C(=O)Nc2ccc(S(=O)(=O)O)c3cc(S(=O)(=O)O)cc(S(=O)(=O)O)c23)cc1NC(=O)c1cccc(NC(=O)Nc2cccc(C(=O)Nc3cc(C(=O)Nc4ccc(S(=O)(=O)O)c5cc(S(=O)(=O)O)cc(S(=O)(=O)O)c45)ccc3C)c2)c1` is “inactive”; for `CCC1(C)CC(=O)NC1=O` (stereo unspecified) it is “inactive”; for `O=C(c1ccc(F)cc1)C1CCN(CCn2c(=O)[nH]c3ccccc3c2=O)CC1` it is 4.69 µM (active).
On the same count and under the same terms, the entry for `NCCS(=O)(=O)O` is “inactive”; for `Nc1ccn([C@H]2CC[C@@H](CO)O2)c(=O)n1` it is “inactive”; for `CN(CCOc1ccc(NS(C)(=O)=O)cc1)CCc1ccc(NS(C)(=O)=O)cc1` it is “inactive”.
As to `CCCNCC(O)COc1ccccc1C(=O)CCc1ccccc1` (stereo unspecified), the Potency entry is “inactive”.
On the same count and under the same terms, the entry for `CC(COc1ccccc1)N(CCCl)Cc1ccccc1` (stereo unspecified) is “inactive”; for `Clc1ccccc1C(c1ccccc1)(c1ccccc1)n1ccnc1` it is “inactive”.
On the same count and under the same terms, the result for `Cn1c(=O)c2[nH]cnc2n(C)c1=O` reads 20.9 µM (active); that for `COc1ccccc1N1CCN(CC(O)COc2cccc3ccccc23)CC1` (stereo unspecified), “inactive”; that for `CC(CCc1ccc(O)cc1)NCCc1ccc(O)c(O)c1` (stereo unspecified), 23.5 µM (active).
The same measure, in the same setting: the entry for `CC1COc2c(N3CCN(C)CC3)c(F)cc3c(=O)c(C(=O)O)cn1c23` (stereo unspecified) is “inactive”; for `Cc1cn([C@H]2C[C@H](N=[N+]=[N-])[C@@H](CO)O2)c(=O)[nH]c1=O` it is 16.6 µM (active).
As for `CN1CCN(C2=Nc3cc(Cl)ccc3Nc3ccccc32)CC1`, the Potency entry is “inactive”.
On the same count and under the same terms, the result for `CCOC(=O)C(C)(C)Oc1ccc(Cl)cc1` reads “inactive”.
Still for that read-out and setting: the figure for `NC12CC3CC(CC(C3)C1)C2` is 26.4 µM (active); for `Clc1ccc(C(c2ccccc2Cl)C(Cl)Cl)cc1` (stereo unspecified) it is 20.9 µM (active).
Same read-out and setting: the entry for `CN(C)C(=N)N=C(N)N` is “inactive”.
Take `C[C@](N)(Cc1ccc(O)c(O)c1)C(=O)O`: the Potency was 18.7 µM (active).
Same read-out and setting: the figure for `CC1(CN2CCC(n3c(=O)[nH]c4ccccc43)CC2)OCc2ccccc2-n2cccc21` (stereo unspecified) is 5.9 µM (active).
Same read-out and setting: the figure for `NC(=O)OCC(COC(N)=O)c1ccccc1` is 10.5 µM (active); for `COc1ccc(C2CNC(=O)C2)cc1OC1CCCC1` (stereo unspecified) it is “inactive”.
Still for that read-out and setting: the entry for `CC(C)(Oc1ccc(C2CC2(Cl)Cl)cc1)C(=O)O` (stereo unspecified) is “inactive”.
As for `COc1ccc2[nH]cc(CCNC(C)=O)c2c1`, the Potency is 8.33 µM (active).
Take `NCCc1cnc[nH]1`: the Potency result was “inactive”.
As for `O=C1N(c2ccccc2)c2ccccc2C1(Cc1ccncc1)Cc1ccncc1`, the Potency entry is “inactive”.
Take `COc1nc(C)nc(Cl)c1NC1=NCCN1`: the Potency is 20.9 µM (active).

The next experiment can be described thus: Quantitative High-Throughput drug screen in 47 multiple myeloma cell lines against the NCATS MIPE library collection: XG6_PLB cell viability assay (AID 1919865). Further: nearly all actives have a fitted effect of over 40% in size. The following applies: XG6 myeloma viability, CellTiter-Glo ATP luminescence, 48 h; series mostly up to 45.8 µM. In a few lines: as §1
With `O=C1Cc2cc(CCN3CCN(c4nsc5ccccc45)CC3)c(Cl)cc2N1`, the Potency is 23.5 µM (active).
Still for that read-out and setting: the result for `C[C@H]1c2cccc(O)c2C(O)=C2C(=O)[C@]3(O)C(O)=C(C(N)=O)C(=O)[C@@H](N(C)C)[C@@H]3[C@@H](O)[C@@H]21` reads 18.7 µM (active); that for `CCC1(C)CC(=O)NC1=O` (stereo unspecified), “inactive”.
The same measure, in the same setting: the result for `O=C(Nc1ccc([N+](=O)[O-])cc1Cl)c1cc(Cl)ccc1O` reads 1.32 µM (active).
Still for that read-out and setting: the entry for `O=C(c1ccc(F)cc1)C1CCN(CCn2c(=O)[nH]c3ccccc3c2=O)CC1` is “inactive”; for `NCCS(=O)(=O)O` it is “inactive”.
With `Nc1ccn([C@H]2CC[C@@H](CO)O2)c(=O)n1`, the Potency was 10.5 µM (active).
In the case of `CN(CCOc1ccc(NS(C)(=O)=O)cc1)CCc1ccc(NS(C)(=O)=O)cc1`, the Potency is 13.2 µM (active).
On the same count and under the same terms, the result for `CCCNCC(O)COc1ccccc1C(=O)CCc1ccccc1` (stereo unspecified) reads “inactive”.
On to `Clc1ccccc1C(c1ccccc1)(c1ccccc1)n1ccnc1`, for which the Potency was 5.9 µM (active).
On the same count and under the same terms, the figure for `Cn1c(=O)c2[nH]cnc2n(C)c1=O` is 26.4 µM (active).
Still for that read-out and setting: the figure for `NC12CC3CC(CC(C3)C1)C2` is 2.96 µM (active); for `CC1(CN2CCC(n3c(=O)[nH]c4ccccc43)CC2)OCc2ccccc2-n2cccc21` (stereo unspecified) it is 4.18 µM (active); for `CN1CCC(=C2c3ccccc3CC(=O)c3sccc32)CC1` it is 5.9 µM (active).
Same read-out and setting: the entry for `NC(=O)OCC(COC(N)=O)c1ccccc1` is “inactive”.
For `COc1ccc(C2CNC(=O)C2)cc1OC1CCCC1` (stereo unspecified), the Potency is 20.9 µM (active).
On the same count and under the same terms, the entry for `CC(=O)OCC(CCn1cnc2cnc(N)nc21)COC(C)=O` is “inactive”.

A short description of the next experiment: Quantitative High-Throughput drug screen in 47 multiple myeloma cell lines against the NCATS MIPE library collection: XG1_PLB cell viability assay (AID 1919866). Further: nearly all actives have a fitted effect of over 35% in size. The following applies: CellTiter-Glo ATP, 48 h; series mostly up to 45.8 µM. In a few lines: as §1
Take `Cc1cc(C(C)(C)C)cc(C)c1CC1=NCCN1`: the Potency entry was “inactive”.
Same read-out and setting: the figure for `O=C1Cc2cc(CCN3CCN(c4nsc5ccccc45)CC3)c(Cl)cc2N1` is 23.5 µM (active); for `C[C@H]1c2cccc(O)c2C(O)=C2C(=O)[C@]3(O)C(O)=C(C(N)=O)C(=O)[C@@H](N(C)C)[C@@H]3[C@@H](O)[C@@H]21` it is 18.7 µM (active); for `CCC1(C)CC(=O)NC1=O` (stereo unspecified) it is “inactive”.
For the compound `O=C(Nc1ccc([N+](=O)[O-])cc1Cl)c1cc(Cl)ccc1O`, the Potency was 0.935 µM (active).
Still for that read-out and setting: the result for `NCCS(=O)(=O)O` reads “inactive”; that for `CN(CCOc1ccc(NS(C)(=O)=O)cc1)CCc1ccc(NS(C)(=O)=O)cc1`, “inactive”; that for `COc1ccccc1N1CCN(CC(O)COc2cccc3ccccc23)CC1` (stereo unspecified), “inactive”.
Still for that read-out and setting: the figure for `CC(CCc1ccc(O)cc1)NCCc1ccc(O)c(O)c1` (stereo unspecified) is 23.5 µM (active).
The same measure, in the same setting: the entry for `CC1COc2c(N3CCN(C)CC3)c(F)cc3c(=O)c(C(=O)O)cn1c23` (stereo unspecified) is “inactive”; for `Cc1cn([C@H]2C[C@H](N=[N+]=[N-])[C@@H](CO)O2)c(=O)[nH]c1=O` it is 16.6 µM (active); for `C[C@](N)(Cc1ccc(O)c(O)c1)C(=O)O` it is “inactive”.
For the compound `CC1(CN2CCC(n3c(=O)[nH]c4ccccc43)CC2)OCc2ccccc2-n2cccc21` (stereo unspecified), the Potency is 4.18 µM (active).
On to `CN1CCC(=C2c3ccccc3CC(=O)c3sccc32)CC1`, for which the Potency is 8.33 µM (active).
Same read-out and setting: the entry for `NC(=O)OCC(COC(N)=O)c1ccccc1` is “inactive”; for `CC(C)(Oc1ccc(C2CC2(Cl)Cl)cc1)C(=O)O` (stereo unspecified) it is “inactive”; for `COc1ccc2[nH]cc(CCNC(C)=O)c2c1` it is “inactive”.
Take `CC(=O)OCC(CCn1cnc2cnc(N)nc21)COC(C)=O`: the Potency result was “inactive”.
With `NCCc1cnc[nH]1`, the Potency entry is “inactive”.
The same measure, in the same setting: the figure for `O=C1N(c2ccccc2)c2ccccc2C1(Cc1ccncc1)Cc1ccncc1` is 18.7 µM (active).
